# Laboratory results from PubChem BioAssay AID624297 (National Center for Advancing Translational Sciences (NCATS), 2012).
# Hit rate of the full screen: of about 340,000 compounds, about 6,200 (1.8%) were called active. Not shown: some 10% with an inconclusive outcome. The full list was thinned out, with actives kept by preference. Values without a mark were called inactive. Calls come from the whole dose curve; as a rule, active = well fitted activation curve with a large enough effect; inconclusive = small, poorly fitted or top-dose-only effect; inactive = no such curve, though single readings can be large or run the other way.
# Test: A quantitative high throughput screen for small molecules that induce DNA re-replication in SW480 colon adenocarcinoma cells. For re-replication activation: % of control where 0% means no effect. Note: nearly all actives have a fitted effect of over 55% in size.
# Settings: Hoechst DNA content imaging, 48 h; series mostly up to 46.1 µM; re-replication activation: at the top concentration
# Procedure, shortened: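 Compounds, transferred as 23 nL by pin tool, were incubated with cells for 48 hr; DNA content per nucleus was then quantified by Hoechst staining and fluorescence plate imaging.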
# Potency is the fitted concentration of half-maximal effect.
Structure (SMILES),re-replication activation,Potency
Cc1ccc(S(=O)(=O)NCC(=O)NNC(=O)c2ccc(Br)cc2)cc1C,-3.8%,
O=C(c1nnc(-c2ccc(Cl)cc2)o1)C1CCCC1,-1.19%,
O=C(COC(=O)CSc1ccccc1)Nc1ccc(F)cc1F,-8.3%,
O=C(Cc1ccc(NC(=O)C2CCCN(C(=O)C3CCCCC3)C2)cc1)Nc1cccc(C(=O)N2CCCCC2)c1 (stereo not drawn),5.52% [at 9.22 µM],
COc1ccc(S(=O)(=O)N(CC(=O)N/N=C/c2ccccc2C(=O)O)c2ccccc2OC)cc1,-2.38%,
NS(=O)(=O)c1ccc(NC(=O)COC(=O)c2ccco2)cc1,0.0076%,
Cc1nc(N)sc1-c1ccccc1,-0.764%,
N=C1c2ccccc2-c2ccccc21,-2.91%,
Cc1ccc(S(=O)(=O)N2[C@@H](c3cccc4ccccc34)C(C(=O)O)=C[C@H]2C(C)(C)C)cc1,-25.3% [at 9.22 µM],
CCn1c(=S)[nH]c2cc(S(=O)(=O)N3CCOCC3)ccc21,-6.64%,
Cc1cccn2c(=O)c3cc(C#N)c(=NC(=O)c4cccnc4)n(CC4CCCO4)c3nc12 (stereo not drawn),,18.4 µM (active)
Cc1cc(NC(=O)C(C)SCC(=O)Nc2cccc(S(=O)(=O)N3CCCCCC3)c2)no1 (stereo not drawn),-4.77%,
C=CC[C@@H](CC(=O)N[C@@H](CO)Cc1ccccc1)C(=O)NCCOC(=O)[C@@H](CC=C)CC(=O)OC(C)(C)C,-9.33%,
C=CCSc1nc(Cc2ccc(Cl)cc2)nc2ccccc12,0.994%,
Cc1ccc(S(=O)(=O)c2cc3c(=O)n4cccc(C)c4nc3n(CCc3ccccc3)c2=N)cc1C,0.0757%,
Cn1c(CC(=O)NNC(=O)c2ccccc2F)nc2ccccc21,9.79%,
CC1(C(=O)N/N=C/c2cc3c(cc2Br)OCO3)CC1(Br)Br (stereo not drawn),14.3%,
COc1ccc(OC)c2[nH]c(=O)c(CCNC(=O)C(=O)c3c[nH]c4ccccc34)cc12,,20.6 µM (active)
CC1CCC(NC(=O)C2c3ccccc3C(=O)N2Cc2ccc3c(c2)OCO3)CC1 (stereo not drawn),-8.21%,
Cc1cccc(CC2(O)C(=O)Nc3ccccc32)n1 (stereo not drawn),-0.661%,
CCOc1ccc(CCNC(=O)COC(=O)C2CCN(S(=O)(=O)c3ccccc3)CC2)cc1OCC,-32.9%,

Structure (SMILES),re-replication activation,Potency
Nc1nc(-c2sc3nc4c(cc3c2N)CCCC4)nc(N2CCOCC2)n1,,10.3 µM (active)
C/C(=N\NC(=O)c1ccoc1C)c1ccccc1O,,2.31 µM (active)
CCCn1nc(NS(=O)(=O)c2ccccc2)c2cc3cc(C)ccc3nc21,-277%,
CC1(C)C[C@H]2C3=CCC4[C@@]5(C)CC[C@H](O)[C@](C)(CO)C5CC[C@@]4(C)[C@]3(C)C[C@@H](O)[C@@]2(CO)[C@@H](O)[C@@H]1O (stereo partly drawn),6.13%,
COc1cc(/C=N\NC(=O)c2nonc2N)c(OC)cc1Br,,0.291 µM (active)
COc1ccccc1-c1sc2ccccc2c1C#CC1(O)CCCCC1,4.55%,
O=C(O)C(CCc1ccccn1)c1ccccc1 (stereo not drawn),-10%,
Cc1ccc(-c2csc(C(C#N)=C(O)CN3CCN(C(=O)c4ccco4)CC3)n2)cc1,6.14%,
COc1ccccc1NC(=O)CSc1nc2sc3c(c2c(=O)n1-c1ccccc1)CCN(C)C3,-6.29%,
CCn1c(C(O)c2cc(OC)ccc2OC)nc2ccccc21 (stereo not drawn),-0.993%,
CC[C@]12c3[nH]c4cc(CCC(=O)N(C)C)ccc4c3CCN1C(=O)[C@@H](CC(=O)NCCCN(C)C)C[C@@H]2C(=O)N1CCN(C(=O)c2ccco2)CC1,20.5%,
C=CCSc1nc2c(c(=O)[nH]c(=O)n2C)n1Cc1ccccc1,,1.64 µM (active)
O=C1C[C@@H]2c3c(cccc3CN1Cc1ccccc1)C[C@@H](O)[C@H]2O,-3%,
CCCCCCSc1ccc([C@@H]2[C@H]3C(=O)N(CC)C(=O)[C@H]3[C@]3(C(=O)OC)CCCCN23)cc1,10.7%,
Oc1ccc(Cl)c2c1CCC2,0.638%,
COc1ccc(NS(=O)(=O)c2ccc(C(=O)Nc3c(C)n(C)n(-c4ccccc4)c3=O)cc2)cc1,,6.51 µM (active)
C#CCOCCOCCOCCNc1nc(N2CCN(C(=O)C([C@@H](C)O)n3cc([C@@H](N)CCCCN)nn3)CC2)nc(N2CCN(C(=O)[C@H](CCCCN)n3cc(CN)nn3)CC2)n1 (stereo partly drawn),-4.36%,
COc1ccc(C(CNC(=O)c2cc(S(=O)(=O)Nc3cccc(C)c3)ccc2C)N2CCCC2)cc1 (stereo not drawn),12.7%,
COc1cc(OC)cc(-c2cc3ccc(F)cc3cn2)c1,17.7%,
CCc1nc(SCC(=O)NNC(=O)c2ccc(C)cc2)c2ccccc2n1,-6.34%,
Cc1ccsc1C(=O)OCC(=O)NCCc1ccccc1,1.54%,

Structure (SMILES),re-replication activation,Potency
Cc1ccc2c(c1)C1C[N+](C)(CC(=O)c3ccccc3)CCC1N2C(=O)c1ccccc1Cl (stereo not drawn),-5.17%,
COC(=O)[C@]1(Cc2ccccc2)N[C@H](CN(C)S(=O)(=O)c2ccc(OC(F)(F)F)cc2)[C@@H]2C(=O)N(Cc3ccccc3)C(=O)[C@@H]21,-6.08%,
S=c1[nH]nc(-c2cccs2)n1/N=C/c1cccs1,-91%,
N#C/C(=C(/O)COC(=O)COc1ccc(Cl)cc1)c1nc2ccccc2[nH]1,,29.1 µM (active)
Cc1ccc(C(=O)NNC(=O)c2ccc3c(c2)OCCO3)cc1,-4.97%,
CCOc1ccc(-n2c(SCC(=O)Nc3cc(C(=O)O)ccc3Cl)nc3ccccc3c2=O)cc1,-13.2%,
C=CCC[C@H](Cc1ccc(F)cc1)C(=O)OC[C@H](C)NC(=O)[C@H](CC=C)CC(=O)N(CCO)Cc1ccccc1,11.5%,
O=C(Nc1ccc(S(=O)(=O)N2CCOCC2)cc1)C1CCN(S(=O)(=O)c2ccc(Cl)cc2)CC1,-12%,
CCOc1cccc(/C=N/NC(=S)NCCN2CCOCC2)c1O,,1.46 µM (active)
Cc1cccc(Nc2nc3c(S(=O)(=O)c4ccccc4)nnn3c3ccccc23)c1C,0.398%,
Nc1ncnc2c1ncn2[C@@H]1O[C@H](CNS(=O)(=O)c2ccc(-c3ccno3)s2)[C@@H](O)[C@H]1O,3.48%,
CN(C)c1ccc(C2N(C)C(=O)c3ccccc3N2C)cc1 (stereo not drawn),-1.45%,
CC(NC(=O)COC(=O)CCC(=O)c1ccc(Cl)cc1)c1ccccc1 (stereo not drawn),-6.09%,
CC1CCCN(C(=O)CN2C(=O)c3ccccc3S2(=O)=O)C1 (stereo not drawn),-1.92%,
CCOc1ccc(N/C=C/C(=O)c2cc(OC)c(OC)c(OC)c2)cc1,,0.58 µM (active)
COc1ccc(/C=N/NC(=O)C2CC2)c(OC)c1OC,29.6%,
O=S1(=O)CCOC[C@H](Cc2ccccc2)N1Cc1ccccc1Br,1.97%,
COc1ccc(C(=O)NCC(=O)N/N=C/c2ccc([N+](=O)[O-])o2)cc1OC,,11.6 µM (active)
CCOC(=O)CCCCCC(=O)Nc1ccc2c(c1)CC(=O)N([C@@H](C)CO)C[C@H](C)[C@@H](CN(C)Cc1ccccc1)O2,-13.1%,
COC(=O)Cc1c(O)ccn(Cc2cccc(C(F)(F)F)c2)c1=O,0.872%,
COc1ccc2c(c1OC)C(=O)OC2Nc1nc(-c2ccccc2)cs1 (stereo not drawn),,6.51 µM (active)
